Results as given in PubChem BioAssay (EPA / NIEHS).
Results filed as inconclusive are left out. Active and inactive are the calls of the source. How the source made its calls, unless noted: active means hit-call score of the fitted dose curve at least 0.9, where 1 is the maximum; inactive means score below 0.9.

Legend:
[1] = ATG_PXRE_CIS: Attagene CIS-FACTORIAL HepG2 Assay for human Pregnane X Receptor Element (PXRE) (AID 2282957); conditions: HepG2 Attagene CIS-FACTORIAL PXRE reporter, mRNA; actives raise or lower the signal
How it was run: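 Multiplexed cis-reporter assay in transiently transfected human HepG2 cells; 24 h chemical exposure. Reporter transcripts quantified by RT-PCR with fluorescent labeling and capillary electrophoresis.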

[2] = ATG_PPRE_CIS: Attagene CIS-FACTORIAL HepG2 Assay for human Peroxisome Proliferator-activated Response Element (PPRE) (AID 2282958); conditions: HepG2 PPRE cis-element reporter, Attagene transcription factor profiling; actives raise or lower the signal
How it was run: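 HepG2, transient MRTU transfection (cis promoter elements, endogenous TFs). 24 h dosing. RNA → oligo(dT) RT → PCR → 6-FAM primer extension → HpaI digest → CE. Bidirectional fit vs DMSO.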

[3] = ATG_RORE_CIS: Attagene CIS-FACTORIAL HepG2 Assay for human RAR-related Orphan Receptor Element (RORE) (AID 2282959); conditions: HepG2 Attagene cis-factorial RORE reporter, mRNA; actives raise or lower the signal
How it was run: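 Transient MRTU transfection of human HepG2 liver cells (FuGene 6); 24 h compound exposure; TriZol RNA, oligo(dT) RT, PCR, FAM labeling, HpaI cut, CE fragment analysis. DMSO = negative control/baseline.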

[4] = ATG_Sox_CIS: Attagene CIS-FACTORIAL HepG2 Assay for human SRY-box transcription factor (SOX) (AID 2282960); conditions: HepG2 Attagene cis-factorial SOX reporter, mRNA; actives raise or lower the signal
How it was run: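 Endogenous factor activity in human liver HepG2 cells carrying transfected cis-regulated reporter units. RNA taken 24 h post-dose, reverse-transcribed, PCR-amplified and sized by capillary electrophoresis. Gain or loss of signal fitted relative to DMSO.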

[5] = molecular target: Transcription factor Sp1 (Homo sapiens) (UniProt P08047); experiment: ATG_Sp1_CIS: Attagene CIS-FACTORIAL HepG2 Assay for human Specificity Protein 1 (Sp1) (AID 2282961); conditions: HepG2 Sp1 cis-reporter transcription, actives raise or lower the signal
How it was run: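 Transient MRTU-transfected HepG2, 24 h compound exposure. Total RNA → oligo(dT) RT → PCR of reporter → 6-FAM primer extension → HpaI digest → CE. Endpoint fitted both directions vs DMSO.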

[6] = ATG_SREBP_CIS: Attagene CIS-FACTORIAL HepG2 Assay for human Sterol Regulatory Element Binding (SREBP) (AID 2282962); conditions: HepG2 Attagene cis-factorial SREBP reporter, mRNA; actives raise or lower the signal
How it was run: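 Transfected HepG2 (cis-regulated reporter library, endogenous TFs) → compound 24 h → total RNA → oligo(dT) RT → reporter-specific PCR → FAM primer extension, HpaI cut → CE fluorescence. Fit bidirectional vs DMSO.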

[7] = molecular target: Signal transducer and activator of transcription 3 (Homo sapiens) (UniProt P40763); experiment: ATG_STAT3_CIS: Attagene CIS-FACTORIAL HepG2 Assay for human Signal Transducer and Activator of Transcription 3 (STAT3) (AID 2282963); conditions: HepG2, Attagene cis-factorial STAT3 reporter transcription; actives raise or lower the signal
How it was run: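 HepG2 cells transiently transfected with cis-element-driven multiple reporter transcription units; after 24 h chemical exposure, reporter mRNA measured by RT-PCR, 6-FAM primer-extension labelling, HpaI digestion and capillary electrophoresis. Bidirectional fitting versus DMSO baseline.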

[8] = ATG_TA_CIS: Attagene CIS-FACTORIAL HepG2 Assay for human TA Basal Promoter (AID 2282964); conditions: HepG2 Attagene CIS-factorial TA basal promoter reporter; actives raise or lower the signal
How it was run: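 Read-out: fluorescent reporter-transcript fragments resolved by capillary electrophoresis after RT-PCR and HpaI digestion. Source: HepG2 cells carrying transiently transfected multi-reporter cis constructs, treated 24 h. Endpoint fitted bidirectionally relative to DMSO.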

[9] = ATG_TCF_b_cat_CIS: Attagene CIS-FACTORIAL HepG2 Assay for human T-Cell-Factor with beta-catenin (TCF/b-cat) (AID 2282965); conditions: HepG2 TCF/beta-catenin cis-reporter transcription, actives raise or lower the signal
How it was run: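 In this cis-format system, transfected HepG2 cells report endogenous transcription factor activity. Readout after 24 h exposure is reporter transcript abundance from RT-PCR and capillary electrophoresis, analysed for gain or loss of signal versus DMSO.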

[10] = ATG_TAL_CIS: Attagene CIS-FACTORIAL HepG2 Assay for human TAL Basal Promoter (AID 2282966); conditions: HepG2 Attagene cis-factorial TAL promoter reporter; actives raise or lower the signal;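 further: background control endpoint measuring basal TAL promoter reporter mRNA not a specific factor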
How it was run: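 Steps: transfect HepG2 with multiple reporter transcription units; dose 24 h; isolate RNA, reverse-transcribe, PCR-amplify, label with 6-FAM, digest with HpaI; resolve by capillary electrophoresis. Bidirectional fitting against DMSO baseline.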

[11] = ATG_TGFb_CIS: Attagene CIS-FACTORIAL HepG2 Assay for human Transforming Growth Factor (TGF) (AID 2282967); conditions: HepG2 Attagene CIS TGFb reporter, mRNA transcription; actives raise or lower the signal
How it was run: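 Transient MRTU transfection of HepG2 (FuGene 6). Dose 24 h. TriZol RNA, oligo(dT) RT, PCR, 6-FAM primer extension, HpaI cut, CE. Bidirectional fit, DMSO = baseline.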

[12] = ATG_VDRE_CIS: Attagene CIS-FACTORIAL HepG2 Assay for human Vitamin D Receptor Element (VDRE) (AID 2282968); conditions: HepG2 VDRE cis-reporter transcription, actives raise or lower the signal
How it was run: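 HepG2 cells transiently transfected with cis-element reporter units, dosed 24 h; reporter mRNA measured by RT-PCR, 6-FAM labeling, HpaI digestion and capillary electrophoresis. Activity fitted bidirectionally against DMSO baseline.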

[13] = molecular target: Estrogen receptor (Homo sapiens) (UniProt P03372); experiment: ATG_ERa_TRANS: Attagene TRANS-FACTORIAL HepG2 Assay for human Estrogen Receptor alpha (ERa) (AID 2282970; active means hit-call score of the fitted dose curve at least 0.9, where 1 is the maximum); conditions: HepG2 Attagene TRANS ERa GAL4 reporter, mRNA
How it was run: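 Multiplexed cell-based reporter format in HepG2: chimeric ERa-Gal4 protein drives GAL4-UAS reporter transcription. Fluorescent reporter mRNA quantified by capillary electrophoresis 24 hours after dosing; endpoint fitted as signal gain against DMSO.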

[14] = molecular target: Steroid hormone receptor ERR1 (Homo sapiens) (UniProt P11474); experiment: ATG_ERRa_TRANS: Attagene TRANS-FACTORIAL HepG2 Assay for human Estrogen-Related Receptor alpha (ERRa) (AID 2282971; active means hit-call score of the fitted dose curve at least 0.9, where 1 is the maximum); conditions: HepG2 Attagene TRANS reporter, ERRa transactivation
How it was run: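 Signal gain relative to DMSO for an ERRa-Gal4 chimeric receptor, read as reporter mRNA by RT-PCR/capillary electrophoresis. Human HepG2 liver cells, transient multiplex reporter transfection, 24 h chemical exposure.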

[15] = molecular target: X-box-binding protein 1 (Homo sapiens) (UniProt P17861); experiment: ATG_Xbp1_CIS: Attagene CIS-FACTORIAL HepG2 Assay for human X-box Binding Protein 1 (XBP1) (AID 2282972); conditions: HepG2 XBP1 cis-element reporter, Attagene multiplex; actives raise or lower the signal
How it was run: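 HepG2, transient MRTU transfection (cis-promoter driven), 24 h compound exposure. Total RNA → oligo(dT) RT → PCR → 6-FAM labeling → HpaI cut → CE. Bidirectional fit vs DMSO.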

[16] = ATG_GAL4_TRANS: Attagene TRANS-FACTORIAL HepG2 Assay for GAL4 (Internal Marker) (AID 2282976; active means hit-call score of the fitted dose curve at least 0.9, where 1 is the maximum); conditions: HepG2 Attagene TRANS GAL4 internal marker reporter
How it was run: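 Liver HepG2 line bearing multiplexed GAL4-UAS reporter constructs; 24 h chemical treatment. Transcripts were quantified as fluorescent fragments on capillary electrophoresis after RT-PCR and HpaI cut, with activity fitted upward from DMSO.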

[17] = ATG_M_19_TRANS: Attagene TRANS-FACTORIAL HepG2 Assay for M19 Transcription Factor (Internal Marker) (AID 2282974; active means hit-call score of the fitted dose curve at least 0.9, where 1 is the maximum); conditions: HepG2 Attagene TRANS-FACTORIAL M19 internal marker reporter
How it was run: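 Fluorescence of 6-FAM-labelled reporter cDNA fragments, separated by capillary electrophoresis, served as the readout. These derived from HepG2 cells carrying transfected GAL4-UAS reporter units after 24 h dosing, with DMSO as negative control.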

[18] = molecular target: Estrogen-related receptor gamma (Homo sapiens) (UniProt P62508); experiment: ATG_ERRg_TRANS: Attagene TRANS-FACTORIAL HepG2 Assay for human Estrogen-Related Receptor gamma (ERRg) (AID 2282977; active means hit-call score of the fitted dose curve at least 0.9, where 1 is the maximum;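 further: hits increase reporter signal over DMSO so potencies reflect activators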); conditions: HepG2 Attagene TRANS reporter, ERRg transactivation
How it was run: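 HepG2 cells transiently transfected with multiplexed GAL4-UAS reporter units and chimeric NR-Gal4 constructs were exposed to test chemicals for 24 h. Reporter mRNA was measured by RT-PCR, 6-FAM primer extension, HpaI digestion and capillary electrophoresis; gain-of-signal versus DMSO.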

[19] = molecular target: Nuclear receptor subfamily 1 group I member 3 (Homo sapiens) (UniProt Q14994); experiment: ATG_CAR_TRANS: Attagene TRANS-FACTORIAL HepG2 Assay for human Constitutive Androstane Receptor (CAR) (AID 2282969; active means hit-call score of the fitted dose curve at least 0.9, where 1 is the maximum;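 further: activators raise reporter mRNA above DMSO so AC50 marks induction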); conditions: HepG2 Attagene TRANS-FACTORIAL CAR reporter
How it was run: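 HepG2 cells transiently transfected with multiplexed GAL4-UAS reporter units expressing chimeric NR-Gal4 proteins; compound exposure 24 h. Reporter mRNA measured by RT-PCR, 6-FAM labelling, HpaI digestion and capillary electrophoresis; gain-of-signal fitted against DMSO baseline.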

[20] = molecular target: Glucocorticoid receptor (Homo sapiens) (UniProt P04150); experiment: ATG_GR_TRANS: Attagene TRANS-FACTORIAL HepG2 Assay for human Glucocorticoid Receptor (GR) (AID 2282978; active means hit-call score of the fitted dose curve at least 0.9, where 1 is the maximum;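 further: activators score as hits since higher reporter transcript over DMSO is fitted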); conditions: HepG2 Attagene TRANS GR reporter, mRNA transcription
How it was run: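 Fluorescent capillary-electrophoresis quantitation of reporter mRNA is the readout, taken 24 h after dosing human HepG2 cells carrying transiently transfected GAL4-UAS reporter units activated by chimeric NR-GAL4 fusions; activity scored as induction over DMSO.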

Measured: AC50

Sequence of Estrogen receptor (Homo sapiens) (P03372 whole entry, looked up, the tested form may be a part): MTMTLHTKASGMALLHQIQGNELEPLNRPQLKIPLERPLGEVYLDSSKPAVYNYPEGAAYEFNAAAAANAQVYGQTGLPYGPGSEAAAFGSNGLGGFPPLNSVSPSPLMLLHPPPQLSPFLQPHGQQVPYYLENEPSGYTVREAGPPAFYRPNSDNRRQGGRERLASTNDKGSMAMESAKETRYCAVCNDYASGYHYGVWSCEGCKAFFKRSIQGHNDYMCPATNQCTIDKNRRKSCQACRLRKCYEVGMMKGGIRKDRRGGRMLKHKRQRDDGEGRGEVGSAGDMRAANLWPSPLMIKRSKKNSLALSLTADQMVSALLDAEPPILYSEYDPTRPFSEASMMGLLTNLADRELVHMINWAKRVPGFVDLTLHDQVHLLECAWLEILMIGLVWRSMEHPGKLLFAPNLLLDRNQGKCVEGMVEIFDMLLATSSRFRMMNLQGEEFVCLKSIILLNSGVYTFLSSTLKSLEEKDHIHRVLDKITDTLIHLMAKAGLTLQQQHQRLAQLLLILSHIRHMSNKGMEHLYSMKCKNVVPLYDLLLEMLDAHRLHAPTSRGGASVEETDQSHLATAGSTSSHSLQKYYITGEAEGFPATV
Sequence of X-box-binding protein 1 (Homo sapiens) (P17861 whole entry, looked up): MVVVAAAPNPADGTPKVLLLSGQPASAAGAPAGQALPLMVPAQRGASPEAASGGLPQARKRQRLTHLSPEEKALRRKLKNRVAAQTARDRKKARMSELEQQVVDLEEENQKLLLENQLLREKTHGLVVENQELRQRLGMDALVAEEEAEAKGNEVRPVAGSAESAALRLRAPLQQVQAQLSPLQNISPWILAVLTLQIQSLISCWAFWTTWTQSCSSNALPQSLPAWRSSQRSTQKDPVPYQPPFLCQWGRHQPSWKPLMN
Sequence of Steroid hormone receptor ERR1 (Homo sapiens) (P11474 whole entry, looked up, the tested form may be a part): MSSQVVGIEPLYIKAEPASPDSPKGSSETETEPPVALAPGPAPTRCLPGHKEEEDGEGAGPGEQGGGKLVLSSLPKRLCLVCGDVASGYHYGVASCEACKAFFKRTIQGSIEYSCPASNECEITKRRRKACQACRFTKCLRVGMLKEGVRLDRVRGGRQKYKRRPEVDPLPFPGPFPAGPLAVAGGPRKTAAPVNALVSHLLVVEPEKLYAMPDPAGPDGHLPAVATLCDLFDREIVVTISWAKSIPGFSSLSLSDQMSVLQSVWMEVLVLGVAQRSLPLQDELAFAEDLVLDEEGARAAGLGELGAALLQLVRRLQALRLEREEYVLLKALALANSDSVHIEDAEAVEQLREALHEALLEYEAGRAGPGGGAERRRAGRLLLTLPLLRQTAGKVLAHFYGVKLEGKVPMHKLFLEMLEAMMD
Sequence of Signal transducer and activator of transcription 3 (Homo sapiens) (P40763 whole entry, looked up): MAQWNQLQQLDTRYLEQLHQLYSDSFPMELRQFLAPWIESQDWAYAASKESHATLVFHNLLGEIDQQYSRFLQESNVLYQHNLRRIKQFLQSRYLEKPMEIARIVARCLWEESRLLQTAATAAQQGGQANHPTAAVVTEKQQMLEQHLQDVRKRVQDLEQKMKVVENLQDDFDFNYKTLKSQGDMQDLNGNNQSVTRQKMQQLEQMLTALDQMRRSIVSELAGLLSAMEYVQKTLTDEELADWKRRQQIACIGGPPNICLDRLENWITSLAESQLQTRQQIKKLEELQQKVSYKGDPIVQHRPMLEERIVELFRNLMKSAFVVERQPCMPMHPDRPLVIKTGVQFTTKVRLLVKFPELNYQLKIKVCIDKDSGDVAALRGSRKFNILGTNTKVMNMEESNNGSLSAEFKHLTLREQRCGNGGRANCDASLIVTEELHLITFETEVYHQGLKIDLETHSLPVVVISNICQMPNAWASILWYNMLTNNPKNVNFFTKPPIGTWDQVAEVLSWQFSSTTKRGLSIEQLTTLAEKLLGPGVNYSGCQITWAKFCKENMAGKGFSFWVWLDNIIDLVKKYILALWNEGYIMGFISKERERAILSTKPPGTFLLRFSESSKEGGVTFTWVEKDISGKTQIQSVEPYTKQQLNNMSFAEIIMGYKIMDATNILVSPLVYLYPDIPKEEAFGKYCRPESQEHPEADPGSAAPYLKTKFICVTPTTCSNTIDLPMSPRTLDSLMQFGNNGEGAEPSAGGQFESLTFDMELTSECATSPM
Sequence of Transcription factor Sp1 (Homo sapiens) (P08047 whole entry, looked up): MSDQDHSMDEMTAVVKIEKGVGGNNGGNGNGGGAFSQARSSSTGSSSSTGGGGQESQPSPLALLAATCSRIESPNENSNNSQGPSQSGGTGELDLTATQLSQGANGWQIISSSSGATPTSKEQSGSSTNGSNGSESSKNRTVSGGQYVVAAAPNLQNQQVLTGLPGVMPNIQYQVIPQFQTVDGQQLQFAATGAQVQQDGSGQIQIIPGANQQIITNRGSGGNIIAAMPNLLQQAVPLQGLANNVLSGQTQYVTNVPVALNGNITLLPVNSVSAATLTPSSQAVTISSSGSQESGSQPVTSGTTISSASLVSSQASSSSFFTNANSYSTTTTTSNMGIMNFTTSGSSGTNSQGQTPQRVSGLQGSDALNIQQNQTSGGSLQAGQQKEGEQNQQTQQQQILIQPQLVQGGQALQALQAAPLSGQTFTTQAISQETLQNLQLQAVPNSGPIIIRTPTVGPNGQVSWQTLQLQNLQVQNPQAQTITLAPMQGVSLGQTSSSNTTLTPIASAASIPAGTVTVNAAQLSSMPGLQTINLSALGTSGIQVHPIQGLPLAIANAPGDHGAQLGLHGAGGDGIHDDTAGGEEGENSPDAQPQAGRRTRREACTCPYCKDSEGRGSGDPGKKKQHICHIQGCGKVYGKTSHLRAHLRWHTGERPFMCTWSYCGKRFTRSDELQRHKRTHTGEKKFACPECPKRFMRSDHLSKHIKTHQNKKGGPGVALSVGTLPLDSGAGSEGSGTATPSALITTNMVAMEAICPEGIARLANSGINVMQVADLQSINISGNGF
Sequence of Glucocorticoid receptor (Homo sapiens) (P04150 whole entry, looked up, the tested form may be a part): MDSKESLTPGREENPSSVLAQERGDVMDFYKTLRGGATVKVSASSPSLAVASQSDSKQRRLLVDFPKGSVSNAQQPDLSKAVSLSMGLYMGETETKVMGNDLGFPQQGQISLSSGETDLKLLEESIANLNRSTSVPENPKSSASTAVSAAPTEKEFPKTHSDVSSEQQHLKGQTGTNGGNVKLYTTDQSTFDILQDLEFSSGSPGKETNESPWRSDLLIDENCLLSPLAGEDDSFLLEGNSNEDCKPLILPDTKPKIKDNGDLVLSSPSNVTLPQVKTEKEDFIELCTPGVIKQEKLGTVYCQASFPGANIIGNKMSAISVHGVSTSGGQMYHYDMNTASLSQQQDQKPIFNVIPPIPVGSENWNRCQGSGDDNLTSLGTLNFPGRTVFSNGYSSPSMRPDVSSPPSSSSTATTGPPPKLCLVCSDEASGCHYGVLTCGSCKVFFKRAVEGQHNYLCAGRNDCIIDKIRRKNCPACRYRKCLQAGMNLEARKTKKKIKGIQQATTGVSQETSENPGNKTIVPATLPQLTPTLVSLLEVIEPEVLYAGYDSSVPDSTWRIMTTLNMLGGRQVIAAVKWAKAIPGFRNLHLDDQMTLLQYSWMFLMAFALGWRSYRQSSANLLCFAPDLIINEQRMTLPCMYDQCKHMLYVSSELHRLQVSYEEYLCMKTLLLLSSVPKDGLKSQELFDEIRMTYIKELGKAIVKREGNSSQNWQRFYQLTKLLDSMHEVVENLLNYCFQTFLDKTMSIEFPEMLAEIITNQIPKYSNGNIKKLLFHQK
Sequence of Nuclear receptor subfamily 1 group I member 3 (Homo sapiens) (Q14994 whole entry, looked up, the tested form may be a part): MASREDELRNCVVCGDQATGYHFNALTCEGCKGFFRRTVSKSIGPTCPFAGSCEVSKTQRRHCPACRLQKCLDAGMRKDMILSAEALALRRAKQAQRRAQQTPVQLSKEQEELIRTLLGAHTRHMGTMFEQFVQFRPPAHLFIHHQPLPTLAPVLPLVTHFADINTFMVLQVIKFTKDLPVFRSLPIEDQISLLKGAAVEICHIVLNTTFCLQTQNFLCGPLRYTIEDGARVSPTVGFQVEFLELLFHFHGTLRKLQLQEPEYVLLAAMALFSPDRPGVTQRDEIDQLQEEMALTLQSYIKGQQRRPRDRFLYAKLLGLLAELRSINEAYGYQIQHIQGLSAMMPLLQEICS
Sequence of Estrogen-related receptor gamma (Homo sapiens) (P62508 whole entry, looked up, the tested form may be a part): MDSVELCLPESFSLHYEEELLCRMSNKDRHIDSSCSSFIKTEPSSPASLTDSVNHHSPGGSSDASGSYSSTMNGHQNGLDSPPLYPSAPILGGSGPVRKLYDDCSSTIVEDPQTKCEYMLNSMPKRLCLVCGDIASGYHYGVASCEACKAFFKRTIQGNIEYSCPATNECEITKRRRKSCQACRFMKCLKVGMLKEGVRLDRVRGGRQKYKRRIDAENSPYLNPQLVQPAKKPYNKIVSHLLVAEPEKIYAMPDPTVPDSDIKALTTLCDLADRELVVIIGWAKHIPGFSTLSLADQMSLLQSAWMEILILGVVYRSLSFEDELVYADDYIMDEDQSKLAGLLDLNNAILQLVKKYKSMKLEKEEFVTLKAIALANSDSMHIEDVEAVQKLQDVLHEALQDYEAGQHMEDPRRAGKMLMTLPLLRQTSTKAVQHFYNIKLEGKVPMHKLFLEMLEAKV

COc1cc(C=O)cc2c1[C@H](COC(N)=O)[C@]1(OC(C)=O)ON2C[C@H]2[C@@H]1N2C(C)=O
active: [1] 8.47 µM | [7] 33.4 µM | [8] 0.0965 µM | [9] 0.157 µM | [10] 57.3 µM | [11] 60.4 µM | [12] 0.146 µM | [15] 33.4 µM
inactive: [2] | [3] | [4] | [5] | [6] | [13] | [14] | [16]

COC(=O)c1ccccc1N
active: [1] 100 µM
not listed: [13] | [16] | [18] | [19] | [20]
inactive: all other assays above

Nc1cc(Cl)cc(C(=O)O)c1Cl
active: [1] 65 µM
not listed: [13] | [16] | [17] | [19] | [20]
inactive: all other assays above

CCCCC(CC)COC(=O)c1ccc(C(=O)OCC(CC)CCCC)c(C(=O)OCC(CC)CCCC)c1 (stereo not drawn)
not listed: [13] | [14] | [18] | [20]
inactive: all other assays above

O=[N+]([O-])C(Br)(CO)CO
active: [1] 158 µM | [3] 100 µM | [4] 170 µM | [5] 145 µM | [11] 23.4 µM | [12] 127 µM | [15] 145 µM
inactive: [2] | [6] | [7] | [8] | [10] | [19] | [13]

Cc1ccc([N+](=O)[O-])cc1
not listed: [14] | [16] | [17] | [18] | [20]
inactive: all other assays above

CCN(CC)N=O
not listed: [13] | [14] | [16] | [17] | [18] | [19] | [20]
inactive: all other assays above

CN(C)c1ccc(C(=O)c2ccc(N(C)C)cc2)cc1
active: [1] 3.72 µM
not listed: [13] | [14] | [16] | [18] | [19] | [20]
inactive: all other assays above

Nc1ccc(Cc2ccc(N)cc2)cc1
not listed: [13] | [14] | [16] | [18]
inactive: all other assays above

O=[N+]([O-])c1ccc(Oc2ccc(Cl)cc2Cl)cc1
active: [1] 25.8 µM | [3] 27.5 µM | [8] 39.7 µM | [11] 100 µM | [12] 27.3 µM
not listed: [13] | [18]
inactive: all other assays above

C1=Cc2cccc3cccc1c23
active: [1] 16.2 µM
not listed: [13] | [14] | [16] | [17] | [18] | [20]
inactive: all other assays above

CN(C)[C@@H]1C(=O)C(C(N)=O)=C(O)[C@@]2(O)C(=O)C3=C(O)c4c(O)cccc4[C@@](C)(O)[C@H]3C[C@@H]12
active: [1] 27.6 µM
not listed: [3] | [12] | [13] | [14] | [16] | [18] | [19] | [20]
inactive: all other assays above

O=P(OCCCl)(OCCCl)OCCCl
active: [1] 43.6 µM
not listed: [9] | [13] | [18]
inactive: all other assays above

CC(C)(OOC(C)(C)c1ccccc1)c1ccccc1
inactive: [2] | [3] | [4] | [8] | [11] | [19]
active: [1] 25 µM | [5] 45.4 µM | [6] 62.9 µM | [7] 100 µM | [10] 142 µM | [12] 26.2 µM | [15] 62.5 µM

OCCOCCO
not listed: [9] | [13] | [14] | [16] | [18] | [20]
inactive: all other assays above

CCN(CC)CCO
inactive: [1] | [2] | [3] | [4] | [5] | [6] | [7] | [8] | [10] | [11] | [15]

CNC(=O)Oc1cccc2c1OC(C)(C)C2
active: [1] 17.1 µM
not listed: [3] | [14] | [16] | [18] | [20]
inactive: all other assays above
